# From PubChem
# ST2 IL33 inh: inhibitors of human ST2 (IL1RL1) binding to IL-33, primary screen, biochemical, AlphaLISA | actives 2.3% (n = 78,000) | AlphaLISA ST2-Fc/biotin-IL-33 interaction, 1 h | inhibition, % for hits at 17 µM | AID 1259354, 2018; in the data active = inhibition above about 30%
# Target sequence (Q01638 whole entry, looked up): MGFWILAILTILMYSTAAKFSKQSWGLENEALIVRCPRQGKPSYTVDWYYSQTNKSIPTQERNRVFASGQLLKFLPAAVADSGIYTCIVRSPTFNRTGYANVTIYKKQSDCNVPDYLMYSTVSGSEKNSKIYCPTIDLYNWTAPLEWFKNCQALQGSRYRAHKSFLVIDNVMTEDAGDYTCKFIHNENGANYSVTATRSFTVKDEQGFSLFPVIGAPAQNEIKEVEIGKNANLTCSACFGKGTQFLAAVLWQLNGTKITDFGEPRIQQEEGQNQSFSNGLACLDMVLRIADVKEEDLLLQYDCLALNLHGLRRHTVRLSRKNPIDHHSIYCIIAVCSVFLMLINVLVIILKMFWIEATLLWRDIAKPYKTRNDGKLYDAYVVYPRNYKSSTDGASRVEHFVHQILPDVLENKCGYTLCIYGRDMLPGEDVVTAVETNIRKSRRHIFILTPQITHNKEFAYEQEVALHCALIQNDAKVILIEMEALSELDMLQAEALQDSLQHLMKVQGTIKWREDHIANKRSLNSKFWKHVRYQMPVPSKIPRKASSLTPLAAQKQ
# An asterisk follows results filed as active; i = inactive; ! = not confirmed by another sample. This is one part of a sample in which hits are shown more often than they occur.
SMILES,ST2 IL33 inh
O=c1cc(-c2ccc(O)cc2)oc2c([C@@H]3O[C@H](CO)[C@@H](O[C@@H]4O[C@H](CO)[C@@H](O)[C@H](O)[C@H]4O)[C@H](O)[C@H]3O)c(O)cc(O)c12,50%*
O=C(CS(=O)(=O)c1cn(Cc2ccccc2Cl)c2ccccc12)N1CCCCCC1,i
Cc1[nH]n(-c2ccccc2)c(=O)c1C=Nc1c(C)[nH]n(-c2ccccc2)c1=O,i
Cc1ccc(NS(=O)(=O)c2ccc(F)cc2)c(C)c1,i
CC1CC2c3cccc(C(=O)O)c3C(=O)N2c2ccc(F)cc21 (configuration not stated),32%*
O=[N+]([O-])c1cc(Cl)ccc1NCCNCCO,i
O=[N+]([O-])c1ccc(C(=Nc2ccccc2)NO)cc1,i
NC(=O)c1ccccc1NC(=O)c1cccc(I)c1,i
COC(=O)[C@@H]1Cc2c([nH]c3ccccc23)[C@H]2C[C@@H](NC(C)C)C[C@@H](c3ccccc3)N21,i
O=S(=O)(O)c1ccc(Nc2ccccc2)cc1,i
CNC(=O)[C@@H]1C[C@H](N)CN1C(=O)CCCOc1ccccc1,i
CN1C[C@@H](NC(=O)c2ccccn2)C[C@H]1c1nc(-c2ccccn2)no1,i
COc1cc(/C=C2/C(=O)NN(c3ccc(C)c(Cl)c3)C2=O)ccc1OCc1ccccc1,48%*
COc1ccc2oc(=Nc3ccc(C(C)=O)cc3)c(C(N)=O)cc2c1,40%*
CC(NC(=O)/C(=C/c1ccc2c(c1)OCO2)NC(=O)c1ccco1)C(=O)O (configuration not stated),i
Cc1csc(C(C)NC(=O)CCC2(Cc3ccc4ccccc4c3)CCC(=O)N2)n1 (configuration not stated),i
FC(F)(F)c1ccnc(Oc2ccc(CN3CCCC3)cc2Cl)c1,i
N#Cc1ccc(CSc2nnc3sc4ccccc4n23)cc1,i
CCCC1COCCN1C(=O)c1cc(=O)c2ccccc2o1 (configuration not stated),40%*
O=C(c1cccn2c(=O)c3sccc3nc12)N1CCOCC1,i
CC(O)c1nc2ccccc2n1Cc1ccccc1 (configuration not stated),36%*
Cc1cccc(NC(c2cccc(F)c2)c2ccc3cccnc3c2O)n1 (configuration not stated),i
COc1cc(C(=O)N2CCN(Cc3ccccc3[N+](=O)[O-])CC2)cc(OC)c1OC,i
O=C(c1cnc2ccccc2n1)N1CCn2c(nc3ccccc32)C1,i
Cc1ccc(-c2nc3cnccn3c2Nc2ccc3c(c2)OCO3)o1,i
SMILES,ST2 IL33 inh
CC1CCCCN1S(=O)(=O)c1cccc2nsnc12 (configuration not stated),i
O=C1/C(=C/c2ccccc2)CC/C1=C\c1ccccc1,33%*
NC(=O)c1ccc(C(=O)N(C2CCCCC2)C2CCCCC2)cc1,i
CCC(Oc1ccc2c(c1)C(=O)CC(C)(C)O2)C(=O)NCc1ccco1 (configuration not stated),i
COc1ccc(NC2OC(=O)c3c2ccc(OC)c3OC)cc1 (configuration not stated),i
Cc1ccc(-n2c(=O)n(Cc3ccccc3)c3c(C(N)=O)nc(-c4ccccc4F)nc32)cc1C,i
N[C@@H]1CC[C@@H](NC(=O)CCCc2cn[nH]c2)C1,i
COc1ccccc1NC(=O)C1=C(C)Nc2nc3ccccc3n2C1c1ccc(F)cc1 (configuration not stated),i
O=C1C(=Cc2ccc(-c3ccc(Cl)c([N+](=O)[O-])c3)o2)C(=O)c2ccccc21,i
CCN(CCNS(C)(=O)=O)c1ccc(N)c(C)c1,35%*
COCCN1CCCC2(CCN(Cc3cc4ccccc4o3)C2)C1=O (configuration not stated),i
N#C/C(=C\c1ccc(N2CCOCC2)cc1)c1nc2ccccc2[nH]1,i
CC(C)CCNC(=O)c1ccco1,i
COc1ccc(C=Nc2ccc3[nH]c(=O)[nH]c3c2)cc1OC,i
O=C1CCCC2=C1C(c1ccccc1)N(C(=O)c1ccccc1)c1ccccc1N2 (configuration not stated),i
CCC/C=C/c1cncc(C(=O)N2CCCCC2)n1,i
CCOc1cccc(C2C(C(=O)OC3CCCC3)=C(C)NC3=C2C(=O)C(C(=O)OC)C(C)C3)c1 (configuration not stated),i
Cc1ccc(C2=N/C(=C\c3ccco3)C(=O)O2)cc1[N+](=O)[O-],i
COc1cccc2ccc(/C=C/c3ccc4c(c3)OCO4)nc12,i
CC1=C(C(=O)OC(C)C)C(c2cc(Br)ccc2F)CC(=O)N1 (configuration not stated),i
CC(=O)c1cccc(NC(=O)O[C@@H]2CO[C@H]3[C@@H]2OC[C@@H]3NC(=S)Nc2cc(C)cc(C)c2)c1,i
CCC(C)NC(=O)c1cc(-c2ccc(F)cc2)on1 (configuration not stated),i
O=c1cc(C(F)F)oc2ccc([N+](=O)[O-])cc12,i
O=C(c1cnc2n(c1=O)CCS2)N(Cc1ccccc1)Cc1ccccc1,i
COc1cc(C(=O)NCC(C)NC(=O)c2cc(OC)c(OC)c(OC)c2)cc(OC)c1OC (configuration not stated),i
SMILES,ST2 IL33 inh
CCOc1ccc(NC2=CC(=NS(=O)(=O)c3ccc(OC)cc3)c3ccccc3C2=O)cc1,94%*
Cc1cc(C)c([N+](=O)[O-])cc1NC(=O)c1cc2c(C)nn(-c3ccccc3)c2s1,i
Cn1cc(C(=O)N2CCC(C(N)=O)CC2)c2c3ccccc3n(C)c2c1=O,i
Cc1ccc2[nH]c3c(c2c1)CN(Cc1ccccc1)CC3,i
CC(=O)N1CCN(c2ccc([N+](=O)[O-])c(NC(C)C34CC5CC(CC(C5)C3)C4)c2)CC1 (configuration not stated),i
O=C1C(=Cc2cccn2-c2ccc(Cl)cc2)C(=O)c2ccccc21,i
COc1ccc(Oc2nc3c(c(=O)n(Cc4ccccc4)c(=O)n3C)n2C)cc1,35%*
CNC(=O)c1c(O)c2ccccc2[nH]c1=O,i
Cc1cnc(NC(=O)c2ccc(Cl)cc2Cl)s1,i
O=C(NCc1cnn2ccccc12)c1cccc(Cn2cccn2)c1,i
COc1ccc(/C=C2\C(=O)N(c3cccc(Cl)c3)N=C2C)cc1Br,i
O=C(O)CCC(=O)N[C@H]1CCN2C(=O)c3cc(-c4ccccc4F)ccc3NC(=O)[C@H]12,i
CC(C(=O)N1CCc2c(nc(-c3ccncc3)nc2N(C)C)C1)n1cccn1 (configuration not stated),i
CCOc1ccccc1N1CCN(Cc2cc3c(cc2[N+](=O)[O-])OCO3)CC1,30%*
O=C(N[C@H]1CO[C@H]2[C@@H]1OC[C@@H]2Nc1nccc(-c2cccs2)n1)c1cccs1,i
COc1cc(CN2CCN(c3ccccn3)CC2)cc(OC)c1OC,i
CCOc1cc(/C=C(\C#N)c2nc(-c3ccc(OC)c(OC)c3)cs2)ccc1O,i
O=C(c1ccc2nc3sc4c(c3c(=O)n2c1)CCCC4)N1CCN(c2ccccc2)CC1,31%*
O=C(CSc1ncnc2sc3c(c12)CCC3)Nc1ccccc1F,i
COc1ccc(CN2C[C@H](O)C[C@H]2c2nc(-c3ccncc3)no2)cc1,i
COc1cc2c(C(=O)NCCCN3CCCC3)cn(C)c(=O)c2cc1OC,i
O=[N+]([O-])c1cc(CN2CCOCC2)ccc1O,i
Cc1ccc(C)c(-c2csc(Nc3ncccn3)n2)c1,i
Cc1ccccc1CN1CCC(CN(Cc2cccnc2)C(=O)c2scnc2C)CC1,i
O=C(NCC1CCCO1)c1cc2cc(Br)ccc2oc1=O (configuration not stated),i
